In PubChem BioAssay (NCI):
This is part of a sample that, as a whole, favours compounds with a hit. Of some 83,000 tested, about 20% had one in any assay.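 How to read the values: 0–100, growth inhibition (40 = 60% inhibited); 0, no net growth; -100 to 0, cell death (-40 = 40% of starting cells died; -100 = all dead).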 A number with no mark means an inactive call. Calls of active or inactive are those of the source. The calls were made as follows: active = growth percent below 10; inactive = the rest.

What was measured:
Assay in all cases: NCI-60 one-dose screen, 48 h (100 = growth as untreated, 0 = no growth, -100 = all killed)
Conditions in all cases: 10 µM unless noted
[1] = test system: SR leukemia
[2] = test system: RPMI-8226 leukemia
[3] = test system: OVCAR-8 ovarian
[4] = test system: OVCAR-5 ovarian
[5] = test system: OVCAR-4 ovarian
[6] = test system: SK-OV-3 ovarian
[7] = test system: IGROV1 ovarian
[8] = test system: OVCAR-3 ovarian
[9] = test system: NCI/ADR-RES ovarian
[10] = test system: HS 578T breast

| SMILES | growth [1] | growth [2] | growth [3] | growth [4] | growth [5] | growth [6] | growth [7] | growth [8] | growth [9] | growth [10] |
| --- | --- | --- | --- | --- | --- | --- | --- | --- | --- | --- |
| COc1ccc(/C(=C\c2ccc3c(c2)OCO3)C(=O)Nc2nc3ccccc3s2)cc1OC | 69.8% | 78.2% | 86.8% | 93.7% | 92.2% | 102% | 101% | 97% | 98.1% |  |
| Cn1cc(-c2nc(-c3c[nH]c4ncccc34)cs2)c2cc(F)ccc21 | 13.7% | 36.4% | 51.4% | 21.4% |  | 55.9% | 26.5% | 21% | 8.92% (active) | 66.8% |
| CCSc1sc(-c2ccc(C)cc2)nc1[P+](c1ccccc1)(c1ccccc1)c1ccccc1 | -17.9% (active) | -33.9% (active) | 1.31% (active) | 18.3% | -4.21% (active) | -23.1% (active) | -8.55% (active) |  | -5.4% (active) | -3.68% (active) |
| O=C1CN(c2ccccc2)C(=O)C1C(=O)Nc1ccc(Cl)c(Cl)c1 (centres undefined) | 1.54% [100 µM] (active) | 34.9% [100 µM] | -9.87% [100 µM] (active) | 36.3% [100 µM] | 0.243% [100 µM] (active) | 20.3% [100 µM] | 20.9% [100 µM] | 39.3% [100 µM] | 21.6% [100 µM] |  |
| O=S(=O)(NCCNc1cc(-c2cn(-c3ccccc3)nc2-c2cccc(O)c2)ccn1)c1ccc(F)cc1 | -5.97% (active) | 9.5% (active) | 23.7% | 62.9% | 41.3% | 46.4% | 46.2% | 35.8% | 17.9% |  |
| C[N+](C)(CCCCCC[N+](C)(C)C1c2ccccc2-c2ccccc21)C1c2ccccc2-c2ccccc21 | 98.3% | 101% | 104% | 108% | 111% | 111% |  | 104% | 115% | 98.2% |
| CN(C)c1ccc(-c2ccc(-c3ccc(C(=N)N)c(F)c3)s2)cc1 | 1.32% (active) | -52.6% (active) | -26.4% (active) | -89.2% (active) | -85.1% (active) |  | -84% (active) | -88.2% (active) | -49.2% (active) | 102% |
| C/C(=N/NC(N)=S)C(=O)O | 90% | 75.2% | 71.2% | 91.1% | 85.5% | 107% | 56.7% | 77% | 65.3% |  |
| Cn1cnc2c1c(=O)n(CCC(=O)Nc1ccc(F)cc1)c(=O)n2C | 102% | 101% | 102% | 101% | 109% | 91.2% | 107% |  | 109% |  |
| N#CC1=C(N)Oc2ccc3ccccc3c2C1c1ccccc1 (centres undefined) | 25.1% | 21.8% | 49.8% | 55.8% | 73.6% | 47.2% | 25.5% | 18.4% | 8.41% (active) |  |
| COC(=O)[C@]12CC[C@@H](C)[C@H](C)[C@@H]1C1=CC[C@@H]3[C@@]4(C)CC(=O)[C@H](OC(=O)c5ccco5)[C@@]5(C)COC(=C45)C[C@@]3(C)[C@]1(C)CC2 | 25.8% | 24.4% | 28.5% | 69.2% | 19.6% | 36.1% | 53% |  | 33.3% | 61.4% |
| COc1cc(-c2nc(-c3ccccc3)c(-c3ccccc3)[nH]2)cc(OC)c1O | 4.48% (active) | 0.561% (active) | -0.964% (active) | 75.3% | -36.5% (active) | -0.937% (active) | 22.3% |  |  | 9.67% (active) |
| COc1ccc(C(=O)c2ccc(C)cc2)c(OC)c1OC | 56.6% | 88.7% | 90.4% | 93% | 99.7% | 79.3% | 71.6% |  | 45.2% | 86.9% |
| O=S(=O)(NCCNc1cc(-c2cn(-c3ccccc3)nc2-c2cccc(O)c2)ccn1)c1ccccc1 | 11.7% | 32.7% | 49.8% | 92.1% | 56.3% | 69.5% | 57.1% | 63.3% | 43.9% |  |
| CC1(C)CC[C@]2(C(=O)NCCNCCN)CC[C@]3(C)C(=CC[C@@H]4[C@@]5(C)CCC(=O)C(C)(C)[C@@H]5CC[C@]43C)[C@@H]2C1 | -45.6% (active) | -19.9% (active) | 21.4% | 106% | 65.3% | 89.9% | 23.8% |  | 93.2% | 79% |
| Cn1cc(-c2csc(-c3c[nH]c4ccc(F)cc34)n2)c2cccnc21 | 27.2% | 52% | 47.6% | 78.4% |  | 64.6% | 41.6% | -2.33% (active) | 9.55% (active) | 76.1% |
| CC(=O)Oc1ccccc1C(=O)/C=C/c1cccc([N+](=O)[O-])c1 | -30.8% (active) | -17.4% (active) | 77.7% | 110% |  | 102% | 37.3% | 66.4% | 74.3% | 71.2% |
| CCc1nnc(NC(=O)c2ccoc2COc2ccccc2)s1 | 26.4% | 30.8% | 63.8% | 84.7% | 92.2% | 75.9% | 53.4% |  | 12% | 62% |
| NC(N)=N/N=C/c1ccc(-c2ccc(-c3ccc(Cl)cn3)s2)cc1 | 11.6% | 38.4% | 99.3% | 107% | 99.3% |  | 91.1% | 85.9% | 50.8% | 92.3% |
| N#Cc1c(-c2ccco2)nc2c(c(-c3ccccc3)nn2-c2ccccc2)c1-c1ccc(O)cc1 | 19.7% | 55.3% | 55.2% | 93.4% | 77.7% | 46.4% | 84.2% |  | 76.4% | 53.8% |
| Cc1nn2c(-c3nc4cc(Cl)c(Cl)cc4[nH]3)c(-c3ccc(F)cc3)nc2s1 | 41.1% | 20.6% | 8.25% (active) | 23.8% | -60% (active) | -73.1% (active) | 21.2% |  | 21.4% | 1.04% (active) |
| CN1CCN(c2nc(-c3cccc4ccccc34)nc3sc4c(c23)CCCCCC4)CC1 | 47.1% | 79.3% | 93% | 90.2% | 83.8% | 89.2% | 72.6% |  | 87.4% | 86.1% |
| Cc1cc(N(CCCNc2ccnc3cc(Cl)ccc23)Cc2ccco2)nc(N2CCN(C)CC2)n1 | -16.7% (active) | 3.87% (active) | 55.4% | 73.9% | 57% | 98% | 38.5% |  | 59.8% |  |
| Nc1nc2c3ccncc3cc(-c3cccc(Cl)c3)c2c2cnccc12 | 9.04% (active) | 5.57% (active) | 24.1% | 61.2% | 65.6% | 61.9% | 59% |  | 30.6% | 35.5% |
| Clc1ccccc1-c1nc(Nc2nc3ccccc3s2)nc(C(Cl)(Cl)Cl)n1 | 79.6% | 10.1% | 68.6% | 74.3% | 64.6% | 56.8% | 54.3% |  | 50.6% | 70% |
| COc1cc(/C=C/c2cc(/C=C/c3ccc(O)c(OC)c3)n(-c3ccc(Cl)cc3)c(=O)n2)ccc1O | 36.4% | 64.5% | 107% | 103% | 78.3% | 89.7% | 8.57% (active) | 83.8% | 96.5% |  |
| CC1c2ccccc2N(S(=O)(=O)c2ccccc2)C1C (centres undefined) | 34.8% | 91.9% | 103% | 108% |  | 91.2% | 92.4% | 98.1% | 70.4% | 92.7% |
| CC(C)=CCC[C@](C)(O)[C@H]1CC[C@]2(C)[C@@H]1CC[C@@H]1[C@@]3(C)C/C(=C/c4ccc(Br)cc4)C(=O)C(C)(C)[C@@H]3CC[C@]12C | 80.7% | 71.8% | 84.5% | 101% |  | 96.5% | 101% | 87.5% | 98.2% | 92.2% |
